Results reported in the supplement of paper PMC10849652.
Targets with a hit are over-represented here; the source holds about 7,900 in all. About 0.6% of all pairs of compound and target were hits.

What was measured:
Test in all cases: log2 fold change, soluble protein after heating vs DMSO (PISA); higher = thermal stabilisation; K562 cells, 10 uM, 30 min; active = over 0.2 and 3.5 SD of the protein, either way, in both replicates (recomputed)
bafetinib = compound: Cc1ccc(NC(=O)c2ccc(CN3CC[C@H](N(C)C)C3)c(C(F)(F)F)c2)cc1Nc1nccc(-c2cncnc2)n1 [bafetinib]
Procedure, shortened: (§1)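 K562 cells at 2×10^6 cells/mL were exposed to 10 μM compound for 30 min, then aliquots were heated for 3 min across 48°C-58°C, pooled, and extracted in PBS containing 0.5% NP-40 at 4°C. The supernatant after 21,000xg for 90 min was taken as soluble protein and measured by TMTpro 16plex LC-MS/MS with channel sums equalised. Thermal stability is reported relative to control samples, with values from duplicates. Fold changes are given on a log2 scale.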

[1] = compound: Cc1cccc(CC(=O)N2CCc3c2ccc(-c2cn(C)c4ncnc(N)c24)c3F)n1
Procedure, shortened: as §1

nilotinib = compound: Cc1cn(-c2cc(NC(=O)c3ccc(C)c(Nc4nccc(-c5cccnc5)n4)c3)cc(C(F)(F)F)c2)cn1 [nilotinib]
Procedure, shortened: as §1

[2] = compound: Cc1nc(Nc2n[nH]c3c2CN(C(=O)N[C@H](CN(C)C)c2ccccc2)C3(C)C)c2sccc2n1
Procedure, shortened: as §1

dasatinib = compound: Cc1nc(Nc2ncc(C(=O)Nc3c(C)cccc3Cl)s2)cc(N2CCN(CCO)CC2)n1 [dasatinib]
Procedure, shortened: as §1

[3] = compound: Cc1ncc(-c2ccnc(Nc3ccc(S(C)(=O)=O)cc3)n2)n1C(C)C
Procedure, shortened: as §1

[4] = compound: Cn1cc(-c2ccc3c(c2)CCN3C(=O)Cc2cccc(C(F)(F)F)c2)c2c(N)ncnc21
Procedure, shortened: as §1

[5] = compound: Cn1cc(-c2ccc3nnc(C(F)(F)c4ccc5ncccc5c4)n3n2)cn1
Procedure, shortened: as §1

tipifarnib = compound: Cn1cncc1[C@@](N)(c1ccc(Cl)cc1)c1ccc2c(c1)c(-c1cccc(Cl)c1)cc(=O)n2C [tipifarnib]
Procedure, shortened: as §1

mubritinib = compound: FC(F)(F)c1ccc(/C=C/c2nc(COc3ccc(CCCCn4ccnn4)cc3)co2)cc1 [mubritinib]
Procedure, shortened: as §1

Measured: log2 fold change

GEMIN5 (UniProt Q8TEQ6)
inactive: bafetinib 0.015 | [1] 0.065 | nilotinib -0.046 | dasatinib -0.099 | [3] -0.127 | [4] 0.006 | [5] -0.021 | tipifarnib -0.049 | mubritinib 0.043
active: [2] -0.315

GATD1 (UniProt Q8NB37)
Chain of UniProt Q8NB37 (Q8NB37 whole entry, looked up): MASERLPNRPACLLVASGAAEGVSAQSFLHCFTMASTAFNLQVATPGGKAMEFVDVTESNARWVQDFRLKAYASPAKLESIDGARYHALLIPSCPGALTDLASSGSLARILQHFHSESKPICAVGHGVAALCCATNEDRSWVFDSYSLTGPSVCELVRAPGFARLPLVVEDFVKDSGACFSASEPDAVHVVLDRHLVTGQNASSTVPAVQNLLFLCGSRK
inactive: bafetinib 0.008 | [1] -0.021 | nilotinib 0.059 | [2] -0.016 | dasatinib -0.011 | [3] 0.119 | [4] 0.046 | [5] 0.015 | tipifarnib 0.029 | mubritinib 0.035

GLCCI1 (UniProt Q86VQ1)
inactive: bafetinib -0.074 | [1] 0.037 | nilotinib 0.073 | [2] -0.103 | dasatinib -0.066 | [3] -0.094 | [4] 0.03 | [5] -0.175 | tipifarnib 0.075 | mubritinib 0.011

FBXO3 (UniProt Q9UK99)
inactive: bafetinib -0.052 | [1] 0.06 | nilotinib -0.031 | [2] -0.024 | dasatinib -0.054 | [3] -0.006 | [4] 0.041 | [5] -0.035 | tipifarnib -0.007 | mubritinib 0.055

HOMER1 (UniProt Q86YM7)
Chain of UniProt Q86YM7 (Q86YM7 whole entry, looked up): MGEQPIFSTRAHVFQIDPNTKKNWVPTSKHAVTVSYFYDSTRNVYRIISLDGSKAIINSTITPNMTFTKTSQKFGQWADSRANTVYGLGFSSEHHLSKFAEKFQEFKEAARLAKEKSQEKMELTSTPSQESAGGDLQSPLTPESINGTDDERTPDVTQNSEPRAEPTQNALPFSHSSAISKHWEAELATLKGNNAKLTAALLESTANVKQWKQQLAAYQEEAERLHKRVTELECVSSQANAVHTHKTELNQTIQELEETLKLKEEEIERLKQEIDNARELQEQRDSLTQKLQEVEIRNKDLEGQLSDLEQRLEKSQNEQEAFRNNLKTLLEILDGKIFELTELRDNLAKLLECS
inactive: bafetinib -0.016 | [1] -0.002 | nilotinib -0.02 | [2] 0.046 | dasatinib -0.054 | [3] -0.008 | [4] 0.003 | [5] 0.117 | tipifarnib -0.031 | mubritinib 0.089

GNPAT (UniProt O15228)
inactive: bafetinib -0.129 | [1] 0.045 | nilotinib -0.011 | [2] -0.008 | dasatinib 0.014 | [3] -0.028 | [4] 0.059 | [5] 0.005 | tipifarnib 0.031 | mubritinib 0.005

HRC (UniProt P23327)
Chain of UniProt P23327 (P23327 whole entry, looked up): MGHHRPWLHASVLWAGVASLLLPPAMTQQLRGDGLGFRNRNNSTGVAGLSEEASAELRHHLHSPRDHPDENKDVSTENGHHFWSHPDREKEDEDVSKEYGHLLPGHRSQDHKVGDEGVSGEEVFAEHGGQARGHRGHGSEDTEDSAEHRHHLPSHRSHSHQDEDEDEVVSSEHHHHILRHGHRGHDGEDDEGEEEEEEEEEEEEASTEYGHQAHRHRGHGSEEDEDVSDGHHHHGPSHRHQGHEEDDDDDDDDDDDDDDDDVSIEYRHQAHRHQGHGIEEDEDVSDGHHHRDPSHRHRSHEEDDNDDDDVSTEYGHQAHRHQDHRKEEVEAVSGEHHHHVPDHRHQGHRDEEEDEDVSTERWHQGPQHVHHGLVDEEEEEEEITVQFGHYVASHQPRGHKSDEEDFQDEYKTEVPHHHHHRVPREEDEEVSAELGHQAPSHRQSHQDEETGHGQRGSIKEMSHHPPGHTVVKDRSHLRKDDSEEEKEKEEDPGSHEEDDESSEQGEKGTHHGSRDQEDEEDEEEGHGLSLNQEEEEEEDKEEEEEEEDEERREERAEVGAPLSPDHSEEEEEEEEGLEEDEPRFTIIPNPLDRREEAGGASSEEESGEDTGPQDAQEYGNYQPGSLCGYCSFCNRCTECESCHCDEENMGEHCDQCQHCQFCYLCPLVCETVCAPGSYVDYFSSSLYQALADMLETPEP
inactive: bafetinib -0.098 | [1] -0.147 | nilotinib 0.01 | [2] -0.017 | dasatinib 0.055 | [3] -0.039 | [4] -0.038 | [5] 0.037 | tipifarnib 0.016 | mubritinib 0.041

HLTF (UniProt Q14527)
inactive: bafetinib -0.003 | [1] 0.017 | nilotinib 0.099 | [2] -0.193 | dasatinib -0.035 | [3] 0.015 | [4] -0.035 | [5] -0.01 | tipifarnib 0.007 | mubritinib 0.051

GINS2 (UniProt Q9Y248)
inactive: bafetinib -0.025 | [1] 0.106 | nilotinib -0.024 | [2] -0.031 | dasatinib -0.265 | [3] 0.03 | [4] -0.057 | [5] -0.111 | tipifarnib -0.064 | mubritinib 0.03

HNRNPUL1 (UniProt Q9BUJ2)
inactive: bafetinib -0.011 | [1] -0.069 | nilotinib -0.032 | [2] -0.008 | dasatinib -0.061 | [3] 0.041 | [4] -0.03 | [5] -0.007 | tipifarnib 0.059
active: mubritinib -0.231

GOLPH3 (UniProt Q9H4A6)
inactive: bafetinib 0.074 | [1] 0.032 | nilotinib -0.021 | [2] -0.015 | dasatinib -0.123 | [3] -0.013 | [4] 0.02 | [5] -0.013 | tipifarnib -0.028 | mubritinib 0.07

FOXK1 (UniProt P85037)
Chain of UniProt P85037 (P85037 whole entry, looked up): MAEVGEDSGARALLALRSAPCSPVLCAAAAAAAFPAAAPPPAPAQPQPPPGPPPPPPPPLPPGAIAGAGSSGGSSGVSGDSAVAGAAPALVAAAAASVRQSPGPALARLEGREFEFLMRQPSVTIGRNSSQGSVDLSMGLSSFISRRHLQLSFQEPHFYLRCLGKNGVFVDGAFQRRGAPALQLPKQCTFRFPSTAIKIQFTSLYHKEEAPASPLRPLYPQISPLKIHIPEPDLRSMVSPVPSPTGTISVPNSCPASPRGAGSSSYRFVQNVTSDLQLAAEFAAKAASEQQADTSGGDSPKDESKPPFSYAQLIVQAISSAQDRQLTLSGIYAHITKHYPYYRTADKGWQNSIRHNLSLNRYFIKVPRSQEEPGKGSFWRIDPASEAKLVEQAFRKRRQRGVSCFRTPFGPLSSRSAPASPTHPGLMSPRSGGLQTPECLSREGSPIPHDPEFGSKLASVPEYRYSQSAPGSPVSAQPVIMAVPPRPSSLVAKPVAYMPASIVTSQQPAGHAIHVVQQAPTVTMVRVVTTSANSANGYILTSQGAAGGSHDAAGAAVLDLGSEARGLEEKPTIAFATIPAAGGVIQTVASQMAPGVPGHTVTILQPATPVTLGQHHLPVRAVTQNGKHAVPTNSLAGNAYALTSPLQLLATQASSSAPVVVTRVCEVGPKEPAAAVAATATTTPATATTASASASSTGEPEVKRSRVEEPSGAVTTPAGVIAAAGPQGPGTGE
active: [3] -1.19
inactive: bafetinib 0.03 | [1] 0.052 | nilotinib 0.487 | [2] -0.816 | dasatinib 0.128 | [4] 0.312 | [5] 0.184 | tipifarnib 0.008 | mubritinib 0.03

ICAM1 (UniProt P05362)
inactive: bafetinib 0.031 | [1] -0.024 | nilotinib 0.055 | [2] 0.051 | dasatinib -0.01 | [3] -0.019 | [4] 0.048 | [5] -0.006 | tipifarnib 0.019 | mubritinib 0.046

GLUL (UniProt P15104)
Chain of UniProt P15104 (P15104 whole entry, looked up): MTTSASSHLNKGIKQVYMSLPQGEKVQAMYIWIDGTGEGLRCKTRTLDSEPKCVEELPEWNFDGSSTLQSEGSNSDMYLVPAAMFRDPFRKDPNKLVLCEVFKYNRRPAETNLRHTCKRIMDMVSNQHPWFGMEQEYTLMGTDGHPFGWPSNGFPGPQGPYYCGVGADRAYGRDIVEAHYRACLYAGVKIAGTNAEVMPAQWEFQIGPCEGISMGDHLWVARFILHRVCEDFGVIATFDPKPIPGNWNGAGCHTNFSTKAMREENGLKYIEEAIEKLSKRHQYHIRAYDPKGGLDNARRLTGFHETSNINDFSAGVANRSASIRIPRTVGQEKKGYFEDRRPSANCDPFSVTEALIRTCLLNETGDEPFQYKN
inactive: bafetinib -0.027 | [1] -0.038 | nilotinib -0.061 | [2] 0.062 | dasatinib 0.015 | [3] -0.148 | [4] -0.035 | [5] -0.085 | tipifarnib 0.011 | mubritinib -0.112

GEMIN6 (UniProt Q8WXD5)
inactive: bafetinib -0.011 | [1] -0.042 | nilotinib 0.004 | [2] 0.015 | dasatinib -0.024 | [3] -0.022 | [4] 0.018 | tipifarnib -0.002 | mubritinib 0.067
active: [5] 0.306

IFNGR1 (UniProt P15260)
inactive: bafetinib -0.262 | [1] -0.027 | nilotinib 0.075 | [2] -0.015 | dasatinib 0.154 | [3] -0.126 | [4] 0.123 | [5] -0.123 | tipifarnib 0.119 | mubritinib 0.299

FNTA (UniProt P49354)
active: tipifarnib 0.429
inactive: bafetinib -0.024 | [1] -0.009 | nilotinib -0.002 | [2] 0.104 | dasatinib 0.165 | [3] 0.019 | [4] 0.036 | [5] 0.091 | mubritinib 0.013

IFI30 (UniProt P13284)
active: bafetinib -0.41
inactive: [1] 0.007 | nilotinib 0.068 | [2] 0.015 | dasatinib 0.016 | [3] -0.049 | [4] 0.097 | [5] 0.002 | tipifarnib 0.04 | mubritinib 0.044

GTF2A2 (UniProt P52657)
inactive: bafetinib -0.032 | [1] -0.036 | nilotinib -0.025 | [2] 0.022 | dasatinib 0.047 | [3] -0.021 | [4] 0.056 | [5] 0.104 | tipifarnib -0.028 | mubritinib 0.008

GNAS (UniProt Q5JWF2)
Chain of UniProt Q5JWF2 (Q5JWF2 whole entry, looked up): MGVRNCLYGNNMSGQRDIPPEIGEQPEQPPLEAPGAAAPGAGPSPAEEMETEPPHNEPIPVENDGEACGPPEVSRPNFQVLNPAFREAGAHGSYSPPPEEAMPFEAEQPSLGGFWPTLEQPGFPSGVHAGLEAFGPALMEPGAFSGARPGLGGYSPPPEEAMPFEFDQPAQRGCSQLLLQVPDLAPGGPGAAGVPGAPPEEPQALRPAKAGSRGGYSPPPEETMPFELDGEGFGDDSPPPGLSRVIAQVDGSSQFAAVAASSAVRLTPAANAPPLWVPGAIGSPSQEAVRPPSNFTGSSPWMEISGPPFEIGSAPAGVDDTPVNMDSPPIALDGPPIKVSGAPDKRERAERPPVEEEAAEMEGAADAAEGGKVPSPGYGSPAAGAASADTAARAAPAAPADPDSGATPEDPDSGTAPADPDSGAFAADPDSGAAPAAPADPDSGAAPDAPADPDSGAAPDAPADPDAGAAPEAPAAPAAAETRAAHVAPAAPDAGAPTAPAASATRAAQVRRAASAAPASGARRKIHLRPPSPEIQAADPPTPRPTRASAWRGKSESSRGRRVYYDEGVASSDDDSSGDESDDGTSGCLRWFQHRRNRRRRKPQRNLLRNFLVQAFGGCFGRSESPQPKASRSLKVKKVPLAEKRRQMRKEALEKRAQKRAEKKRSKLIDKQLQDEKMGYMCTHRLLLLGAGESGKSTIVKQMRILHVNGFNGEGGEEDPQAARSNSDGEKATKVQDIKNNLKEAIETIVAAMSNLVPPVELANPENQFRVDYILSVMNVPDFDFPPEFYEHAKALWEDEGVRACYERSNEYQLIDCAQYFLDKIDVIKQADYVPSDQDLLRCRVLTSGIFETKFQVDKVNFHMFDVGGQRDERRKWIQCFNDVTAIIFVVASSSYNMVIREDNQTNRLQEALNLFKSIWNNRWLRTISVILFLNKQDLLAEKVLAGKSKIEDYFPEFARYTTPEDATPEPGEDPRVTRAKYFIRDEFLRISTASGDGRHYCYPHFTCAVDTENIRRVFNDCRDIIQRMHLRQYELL
inactive: bafetinib 0.129 | [1] -0.001 | nilotinib 0.103 | [2] -0.02 | dasatinib 0.064 | [3] 0.005 | [4] 0.029 | [5] 0.031 | tipifarnib 0.005 | mubritinib -0.035

GATA1 (UniProt P15976)
inactive: bafetinib -0.09 | [1] 0.007 | nilotinib 0.028 | [2] 0.033 | dasatinib 0.157 | [3] -0.008 | [4] -0.084 | [5] -0.017 | tipifarnib -0.015 | mubritinib -0.033

GNG5 (UniProt P63218)
Chain of UniProt P63218 (P63218 whole entry, looked up): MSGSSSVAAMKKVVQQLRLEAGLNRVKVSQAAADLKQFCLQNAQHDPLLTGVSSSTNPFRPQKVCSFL
inactive: bafetinib 0.013 | [1] -0.048 | nilotinib 0.12 | [2] 0.023 | dasatinib 0.06 | [3] -0.051 | [4] 0.027 | [5] 0.169 | tipifarnib 0.027 | mubritinib 0.039

GPX4 (UniProt P36969)
inactive: bafetinib 0.003 | [1] 0.023 | nilotinib 0.036 | [2] -0.031 | dasatinib 0.015 | [3] 0.019 | [4] 0.05 | [5] 0.003 | tipifarnib -0.046 | mubritinib 0.033

HADHB (UniProt P55084)
active: mubritinib 0.571
inactive: bafetinib 0.251 | [1] 0.132 | nilotinib 0.074 | [2] -0.106 | dasatinib -0.072 | [3] 0.032 | [4] 0.155 | [5] 0.108 | tipifarnib -0.264

HIP1R (UniProt O75146)
Chain of UniProt O75146 (O75146 whole entry, looked up): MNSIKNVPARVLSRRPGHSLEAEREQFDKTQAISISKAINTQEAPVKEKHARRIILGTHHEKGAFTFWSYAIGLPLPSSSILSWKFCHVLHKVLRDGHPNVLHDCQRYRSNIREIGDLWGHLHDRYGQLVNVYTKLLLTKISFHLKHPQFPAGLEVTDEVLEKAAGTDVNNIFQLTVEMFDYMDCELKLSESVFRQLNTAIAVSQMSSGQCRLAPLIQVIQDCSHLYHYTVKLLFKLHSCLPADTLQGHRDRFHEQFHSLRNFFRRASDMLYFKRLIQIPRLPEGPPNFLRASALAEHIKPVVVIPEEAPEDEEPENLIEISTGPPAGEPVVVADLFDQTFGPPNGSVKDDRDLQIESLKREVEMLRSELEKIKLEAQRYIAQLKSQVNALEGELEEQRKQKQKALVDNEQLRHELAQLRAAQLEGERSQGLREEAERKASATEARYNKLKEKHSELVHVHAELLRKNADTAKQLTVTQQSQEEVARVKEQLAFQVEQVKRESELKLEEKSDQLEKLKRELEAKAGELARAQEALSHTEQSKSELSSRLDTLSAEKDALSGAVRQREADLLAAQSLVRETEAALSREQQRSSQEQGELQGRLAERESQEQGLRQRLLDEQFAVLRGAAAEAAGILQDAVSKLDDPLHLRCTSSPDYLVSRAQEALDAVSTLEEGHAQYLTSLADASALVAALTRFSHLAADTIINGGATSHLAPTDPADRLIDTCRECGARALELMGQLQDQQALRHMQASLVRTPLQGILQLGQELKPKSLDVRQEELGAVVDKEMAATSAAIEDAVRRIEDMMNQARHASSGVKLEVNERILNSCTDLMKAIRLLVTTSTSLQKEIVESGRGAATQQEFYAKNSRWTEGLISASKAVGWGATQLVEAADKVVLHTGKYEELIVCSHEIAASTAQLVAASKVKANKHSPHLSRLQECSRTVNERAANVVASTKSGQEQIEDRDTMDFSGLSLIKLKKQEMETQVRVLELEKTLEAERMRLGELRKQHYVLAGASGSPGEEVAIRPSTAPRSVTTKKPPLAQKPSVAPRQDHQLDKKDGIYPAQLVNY
inactive: bafetinib -0.021 | [1] 0.043 | nilotinib -0.11 | [2] 0.016 | dasatinib -0.144 | [3] -0.019 | [4] 0.022 | [5] -0.013 | tipifarnib -0.075 | mubritinib 0.036

HIC2 (UniProt Q96JB3)
inactive: bafetinib 0.065 | [1] 0.006 | nilotinib 0.075 | dasatinib 0.071 | [3] -0.181 | [4] -0.124 | [5] -0.032 | tipifarnib -0.051 | mubritinib -0.051
active: [2] -0.446

HAUS4 (UniProt Q9H6D7)
inactive: bafetinib -0.069 | [1] 0.023 | nilotinib 0.08 | [2] 0.086 | dasatinib 0.178 | [3] 0.567 | [4] -0.045 | [5] -0.051 | tipifarnib -0.115 | mubritinib -0.547

FKBP4 (UniProt Q02790)
Chain of UniProt Q02790 (Q02790 whole entry, looked up): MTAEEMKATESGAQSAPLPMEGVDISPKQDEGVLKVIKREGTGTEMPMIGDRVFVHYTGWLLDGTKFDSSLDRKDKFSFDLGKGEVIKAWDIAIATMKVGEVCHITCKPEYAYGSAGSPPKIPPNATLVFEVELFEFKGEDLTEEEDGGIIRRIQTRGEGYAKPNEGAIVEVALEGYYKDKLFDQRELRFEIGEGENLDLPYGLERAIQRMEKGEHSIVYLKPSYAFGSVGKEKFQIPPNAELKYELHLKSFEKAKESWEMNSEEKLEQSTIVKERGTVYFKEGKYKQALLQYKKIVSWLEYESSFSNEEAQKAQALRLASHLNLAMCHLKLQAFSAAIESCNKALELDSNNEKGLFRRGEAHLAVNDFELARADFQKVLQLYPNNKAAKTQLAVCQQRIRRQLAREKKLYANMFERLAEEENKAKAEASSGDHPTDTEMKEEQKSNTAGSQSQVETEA
inactive: bafetinib -0.014 | [1] 0.017 | nilotinib -0.05 | [2] -0.011 | dasatinib -0.114 | [3] 0.024 | [4] 0.033 | [5] -0.002 | tipifarnib -0.092 | mubritinib 0.012

FIS1 (UniProt Q9Y3D6)
inactive: bafetinib -0.087 | [1] -0.034 | nilotinib 0.041 | [2] -0.002 | dasatinib -0.044 | [3] 0.007 | [4] 0.111 | [5] 0.07 | tipifarnib -0.024 | mubritinib 0.053

FLNA (UniProt P21333)
inactive: bafetinib 0.011 | [1] 0.059 | nilotinib -0.056 | [2] -0.025 | dasatinib -0.158 | [3] 0.059 | [4] -0.053 | [5] 0.007 | tipifarnib -0.176 | mubritinib 0.112
